Six compounds from PubChem BioAssay (NCATS) can be followed below.

Inconclusive results are not listed. Entries that show only a call come without a potency. Calls of active or inactive are those of the source. Unless noted, calls come from the whole dose curve; as a rule, active = well fitted curve in the direction sought with a large enough effect; inconclusive = small, poorly fitted or top-dose-only effect, or another doubt; inactive = no such curve, though single readings can be large; an effect the other way counts as inactive or inconclusive.

The nature of assay [1]: qHTS assay to identify small molecule inhibitors of chordoma cells - UCH-1 (AID 1259355). Note: nearly all actives have a fitted effect of over 55% in size. Put shortly:
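Seed 800 cells per well; incubate overnight at 37 C, 5% CO2. Add test compounds (15 concentrations), then the auranofin–topoisomerase-agent combination. Incubate 48hr, add CellTiter-Glo, wait 30min, read luminescence.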
A general note: Quantitative high-throughput screening tests each substance at several concentrations.

Assay [2] is described as follows: qHTS profiling for inhibitors of Plasmodium falciparum (3D7) proliferation (AID 743322).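 Note: infected erythrocytes exposed to compound for 72 h before lysis.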 The conditions noted are these: P. falciparum 3D7 proliferation; at 28.7 µM (top of the series). In outline:
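Erythrocytes infected with P. falciparum (0.3% parasitemia, 2.5% hematocrit) incubated with compounds 72 h at 37 C, 5% CO2. Lysis with saponin/Triton buffer containing SYBR Green I, overnight at room temperature in the dark; DNA fluorescence (485/535 nm) normalised to 0.29 uM artemisinin and DMSO.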

Assay [3] is described as follows: qHTS profiling for inhibitors of Plasmodium falciparum (DD2) proliferation (AID 743323; call rule not given here). To be noted: lower = more inhibition; at 28.7 µM (top of the series). Put shortly:
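Parasite DNA quantified by SYBR Green fluorescence (ex 485, em 535 nm) after saponin/Triton lysis and overnight dark incubation. Cultures: 0.3% parasitemia, 2.5% hematocrit, 72 h, 37 C; data scaled between DMSO and 0.29 uM artemisinin.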

Assay [4] is described as follows: qHTS profiling for inhibitors of Plasmodium falciparum (HB3) proliferation (AID 743324). To be noted: Plasmodium falciparum HB3 blood-stage proliferation; at 28.7 µM (top of the series). In outline:
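P. falciparum HB3 grown in erythrocytes (0.3% parasitemia, 2.5% hematocrit final) with compound for 72 h at 37 C, 5% CO2. Parasite DNA detected by SYBR Green after saponin/triton lysis overnight; normalized to 0.29 uM artemisinin and DMSO.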

With `c1csc(C2(N3CCCCC3)CCCCC2)c1`, in assay [1], the Potency entry is “inactive”.
With `C[N+]1([O-])[C@@H]2CC(OC(=O)[C@H](CO)c3ccccc3)C[C@H]1[C@@H]1O[C@@H]12` (stereo partly drawn), the Potency entry in assay [1] was “inactive”.
On the same count and under the same terms, for `[N-]=[N+]=CC(=O)OCC(N)C(=O)O` (stereo not drawn) the value was “inactive”; for `CCC1(c2ccccc2)C(=O)NC(=O)N(C)C1=O` (stereo not drawn), “inactive”.
Still for that read-out and setting: with `O=c1ccc2cc(O[C@@H]3O[C@H](CO)[C@@H](O)[C@H](O)[C@H]3O)c(O)cc2o1` the entry was “inactive”.
`C/C(=C\c1csc(C)n1)[C@@H]1C[C@@H]2O[C@]2(C)CCC[C@H](C)[C@H](O)[C@@H](C)C(=O)C(C)(C)[C@@H](O)CC(=O)O1` registered a remaining parasite growth % (stronger effect = lower value) in assay [2] of 11%. The compound also yielded an activity, percent of control in assay [3] of 13%. The remaining proliferation (% of control), lower = more inhibition in assay [4] came to 14.1%.
